# Screening data deposited in PubChem by National Center for Advancing Translational Sciences (NCATS).
# Most compounds without a hit are left out; they make up all but 19% or so of the library.
# TDP1 cell noCPT: qHTS for Inhibitors of human tyrosyl-DNA phosphodiesterase 1 (TDP1): qHTS in cells in absence of CPT. Potency, µM (series often up to 46.2 µM), for the others: top-dose activity change, negative = growth inhibition, actives largely listed as inhibitors. DT40 Tdp1-/- hTDP1 cells, no CPT, ATP luminescence, 48 h. hit rate 15% among 420,000. AID 686978, 2013; note: potency is the fitted concentration of half-maximal effect; % is set by controls: 0 for no effect and ±100 for the full control effect; nearly all actives have a fitted effect of over 55% in size
#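 Stably hTDP1-transfected Tdp1-null chicken DT40 cells were treated with library compounds minus camptothecin and grown for at least 48 hr at 37 °C, after which cellular ATP was quantified by luminescence.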
# IL-1B inflam inh: blocks inflammasome-driven IL-1 beta release; activity change, % at 57.5 µM; THP-1 LPS/ATP IL-1B secretion, AlphaLISA, 16 h; stronger effect = lower value; hit rate 4.7% among 360,000; in the data active = activity change below about -50%; inconclusive = mostly about -30% to -49%; note: % is set by controls: 0 for no effect and ±100 for the full control effect
#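 THP-1 cells pretreated 1 hr with compounds (up to 57.5 uM final), then stimulated with LPS (250 ng/mL final) plus ATP (1.25 mM final); secreted IL-1B measured by AlphaLISA after 16 hr, decreased signal indicating inhibition.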
# TGFb inhibitor: inhibitors of TGF-b signaling. HepG2 CAGA-GFP TGF-b/SMAD3 reporter, GFP fluorescence, 18 h; TGF-beta stimulated, 500 pg/mL final. Potency, µM (doses to about 46.1 µM), for the others: top-dose activity, negative = inhibition, most hits filed as inhibitors. hit rate 1.2% among 410,000; note: potency is the fitted concentration of half-maximal effect; % is set by controls: 0 for no effect and ±100 for the full control effect; nearly all actives have a fitted effect of over 65% in size
#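 Inhibition of TGF-beta-driven CAGA-GFP reporter expression in HEPG2 cells is measured by cellular GFP fluorescence after 18 h stimulation with 500 pg/mL recombinant TGF-beta in 1% FBS medium at 37 degrees C.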
# TDP1 cell CPT: growth inhibition of DT40 Tdp1-/-;hTDP1 cells with camptothecin (screen for TDP1 inhibitors); hit rate 12% among 420,000; Potency, µM (highest dose often 46.2 µM), without a hit: top-dose activity change, negative = growth inhibition, hits mostly inhibitors; chicken DT40 Tdp1-/-;hTDP1 cells + 20 nM CPT, ATP luminescence, 48 h; note: potency is the fitted concentration of half-maximal effect; % is set by controls: 0 for no effect and ±100 for the full control effect; nearly all actives have a fitted effect of over 55% in size
#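 Cell growth measured by CellTiter-Glo luminescence after a minimum 48 h, 37 C compound exposure with 20 nM CPT in Tdp1-knockout DT40 cells stably expressing hTDP1, seeded 400/well; qHTS titration format.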
# S-ASM inh: inhibitors of human secretory acid sphingomyelinase; P17405; Potency, µM (series often up to 57.5 µM), for inactives: at the highest dose activity change, negative = inhibition, actives largely listed as inhibitors; placental ASM, HMU-PC fluorogenic substrate, 60 min; hit rate 0.006% among 340,000; note: potency is the fitted concentration of half-maximal effect
# Target sequence (P17405 47-631 limits assumed): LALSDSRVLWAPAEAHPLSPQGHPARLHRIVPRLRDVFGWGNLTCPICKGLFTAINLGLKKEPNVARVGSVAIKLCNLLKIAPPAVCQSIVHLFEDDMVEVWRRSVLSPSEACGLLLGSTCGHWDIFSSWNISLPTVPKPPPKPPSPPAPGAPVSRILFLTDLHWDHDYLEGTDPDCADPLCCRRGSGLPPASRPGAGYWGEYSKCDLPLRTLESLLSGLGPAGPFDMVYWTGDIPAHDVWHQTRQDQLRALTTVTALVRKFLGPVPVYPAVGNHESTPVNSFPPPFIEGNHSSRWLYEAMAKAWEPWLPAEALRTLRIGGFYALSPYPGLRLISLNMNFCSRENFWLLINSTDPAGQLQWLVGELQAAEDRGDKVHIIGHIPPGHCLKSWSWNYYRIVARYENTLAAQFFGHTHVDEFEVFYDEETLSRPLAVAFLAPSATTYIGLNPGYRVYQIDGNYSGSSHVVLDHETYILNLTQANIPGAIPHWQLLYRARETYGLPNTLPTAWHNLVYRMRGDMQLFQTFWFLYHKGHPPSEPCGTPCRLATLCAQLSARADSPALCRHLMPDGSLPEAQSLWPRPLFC
#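 Human placenta-derived ASM preincubated with compound 10 min at room temperature, then reacted with 9 uM (final) fluorogenic HMU-PC substrate for 60 min at 37 C. Stop solution raises pH to 10; fluorescence read at Ex 386/Em 447 nm.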
# HepG2 tox: HepG2 cytotoxicity, counter-screen for TGF-b inhibitors | HepG2 CAGA-GFP viability, ATP luminescence, 18 h | Potency, µM (highest dose often 46.1 µM), for the others: at the highest dose activity change, negative = cytotoxicity, hits mostly cytotoxic | hit rate 0.76% among 410,000 | AID 588856; note: potency is the fitted concentration of half-maximal effect
#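 CellTiter-Glo luminescence gave cytotoxicity after 18 hours at 37 degrees C. The cells were HepG2 CAGA-GFP in 1% FBS DMEM, stimulated with 500 pg/mL TGF-beta after compound addition. %Activity was normalised to no-cell wells (complete cell-killing) and DMSO (no toxicity), and curves were fitted and classified.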
# Active calls of the source: *; i = inactive; u = inconclusive; x = no result given; ! = not active in a repeat; [ ] = another dose, or the depositor's remark. Unless noted, calls come from the whole dose curve; as a rule, active = well fitted curve in the direction sought with a large enough effect; inconclusive = small, poorly fitted or top-dose-only effect, or another doubt; inactive = no such curve, though single readings can be large; an effect the other way counts as inactive or inconclusive.
SMILES,TDP1 cell noCPT,IL-1B inflam inh,TGFb inhibitor,TDP1 cell CPT,S-ASM inh,HepG2 tox
COCCNC(=O)C1CCN(S(=O)(=O)c2ccc3c(c2)CCCN3C(C)=O)CC1,1%,x,-11%,8%,x,-18%
O=C1c2ccccc2-c2onc3c(N4CCN(CCO)CC4)cc(N4CCN(C(=O)c5ccco5)CC4)c1c23,15µM*,u,13µM*,u,-26%,18µM*
COc1ccccc1CNC(=O)c1ccc(-c2ccccc2Cl)o1,u,0,16µM*,u,-3%,-40%
CC1(C)CCCN(C(=O)c2coc(=O)c(Br)c2)C1,0.82µM*,11,0%,0.92µM*,428%,0%
COCCNC(=O)CCSc1nc(-c2ccc(OC)cc2)cc(C(F)(F)F)n1,21µM*,-8,0%,23µM*!,0%,-15%
O=C(O)c1cccc(NC2=Nc3cccc4cccc2c34)c1,-6%,14,50%,7%,47%,21%
COc1cccc(-c2sc3ccccc3c2-c2ccc(OCCN(C)C)cc2)c1,18µM*,u,u,u,-18%,11µM*
O[C@@H]1C[C@H](c2ccc(Cl)cc2)N(CC2CCCCC2)C[C@H]1n1cc(C2CC2)nn1,u,8,4%,u,x,-4%
COc1cc(OC)cc(C2=Cc3ccccc3C(CC(C)=O)N2c2ccc(-c3cncnc3)cc2)c1 (stereo not drawn),16µM*,0,x,18µM*,x,x
Cc1ccc(-n2c(C)c3c(C)nnc(C)c3c2C)cc1C,15µM*,u,-2%,15µM*,8%,-23%
COc1cccc(NC(=O)C2CCCN2S(=O)(=O)c2ccc3nc(-c4ccccc4)[nH]c3c2)c1 (stereo not drawn),x,x,u,x,x,-20%
COc1ccc(-c2noc(N3CCN(c4ccc(C)cc4)C(C)C3)n2)cc1OC (stereo not drawn),16µM*,x,4%,u,x,-1%
COc1ccc2c(c1)OC(C)CN(CCNC(=O)C1CCOC1)C2 (stereo not drawn),14%,x,x,4%[9.04 µM],x,x
COCCn1c(/C=C/c2ccccc2)nc2ccccc21,u,-2,-12%,-22%,261%,-42%
Cc1cccc(CNC(=O)c2cnn(-c3nccc(-c4cccs4)n3)c2C(C)C)n1,u,x,x,-4%[9.04 µM],x,x
O=C(CSCc1ccc(F)cc1)N1CCc2c([nH]c3ccccc23)C1c1ccc(Cl)cc1 (stereo not drawn),u,x,-12%,u,x,-32%
COc1cc([C@@H]2Nc3c(F)cccc3[C@@H]3C=CC[C@@H]32)cc(Br)c1OC,u,x,-25%,u,x,-10%
COc1ccccc1CN(Cc1cc2c(C)ccc(C)c2[nH]c1=O)Cc1nnnn1Cc1ccco1,18µM*,-70*,8%,23µM*,-4%,10%
NC(=O)c1cccn1Cc1ccccc1Cl,u,1,-3%,u,2%,2%
N#CCC(=O)NNC(=S)NC(=O)C(c1ccccc1)c1ccccc1,-11%,9,16%,-2%,-4%,2%
NC(=O)c1ccccc1NC(=O)/C=C/c1ccccc1,21µM*,-12,18%,u,13%,-33%
Cc1cccc(-c2nnc3n2N=C(c2ccc(Br)cc2)CS3)c1,-42%,13,-11%,-49%,0%,4%
CC(=O)N1N=C(c2ccccc2)CC1c1cn(Cc2ccccc2)c2ccccc12 (stereo not drawn),u,-4,u,18µM*,x,-24%
CCc1cc(-c2n[nH]c(C)c2-c2nc(C)cs2)c(O)cc1OC,-28%,-78*,-5%,0%,-15%,-21%
COc1ccc(NC(=O)c2ccccc2OCc2c(C)noc2C)cc1OC,8%,-1,-15%,-4%,1%,5%
SMILES,TDP1 cell noCPT,IL-1B inflam inh,TGFb inhibitor,TDP1 cell CPT,S-ASM inh,HepG2 tox
Cc1ccc(S(=O)(=O)c2c(Nc3cc(F)ccc3F)sc(C(=O)c3ccc(F)cc3)c2N)cc1,16µM*,x,u,21µM*,x,-32%
Cc1c(Nc2c3ccccc3nc3ccccc23)c(=O)n(-c2ccccc2)n1C,-15%,6,0%,-9%,140%,-39%
CCC(C)C(NC(=O)C1CCC(C)CC1)C(=O)NCc1ccco1 (stereo not drawn),-30%,-22,0%,1%,-1%,-8%
O=C(Cc1ccccc1)NCC(=O)N/N=C/c1ccc([N+](=O)[O-])s1,15µM*,u,u,23µM*,-5%,16µM*
CC(=O)Nc1ccc(OCCOc2ccc(/C=C3/C(=N)N4C=CSC4=NC3=O)cc2)cc1,10µM*,54,1%,21µM*,-17%,5%
CN(CC(=O)N1CCN(Cc2ccccc2)CC1)C(=O)Cc1ccc(Cl)c(Cl)c1,15µM*,-13,-3%,u,1%,-10%
Cc1noc(C)c1NC(=O)N(C)C[C@H]1Oc2ccc(NC(=O)NC(C)C)cc2C(=O)N([C@H](C)CO)C[C@@H]1C,-14%,-2,1%,u,1%,-8%
COC(=O)C1CCCN1S(=O)(=O)c1ccccc1NC(=O)c1cc(OC)c(OC)c(OC)c1 (stereo not drawn),-30%,19,0%,15µM*,-1%,-15%
CC(Nc1c([N+](=O)[O-])c(=O)oc2ccccc12)c1ccccc1 (stereo not drawn),-28%,60,u,-18%,2%,-23%
CCCCC1(C)Cc2ccccc2C(=S)N1 (stereo not drawn),u,-4,-15%,23µM*,-6%,-42%
O=S(=O)(c1ccccc1)N1CCC2(CCCN(c3ccncc3)C2)CC1,1.2µM*,x,x,2.1µM*,x,x
COc1cc(CNCc2ccccn2)ccc1OCC(N)=O,-10%,10,-21%,5%,1%,-7%
O=C(NCC(c1cccnc1)N1CCc2ccccc21)c1ccccc1Br (stereo not drawn),u,x,-14%,u,x,-9%
CNc1ncnc2ccc(-c3cccc(OC)c3)cc12,23µM*,x,x,16µM*,x,x
CCC1CCCCN1CCCNC(=O)c1ccc(/C=C2/Sc3ccccc3NC2=O)cc1 (stereo not drawn),3.7µM*,-2,27%,u,-3%,5%
CC(C)N(C)S(=O)(=O)c1ccc(NC(=O)C2=COCCO2)cc1,8%,-3,8%,-17%,2%,4%
